From PubChem BioAssay (NCI)
This is part of a sample that, as a whole, favours compounds with a hit. Of some 83,000 tested, about 20% had one in any assay.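 The test compound was applied at a single concentration to cells in 96-well plates for 48 hours, and percent growth was recorded.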 Calls of active or inactive are those of the source. The calls were made as follows: active = growth percent below 10; inactive = the rest.

Tested on: HOP-92 NSCLC
Experiment: NCI-60 one-dose screen, 48 h (100 = growth as untreated, 0 = no growth, -100 = all killed)
Details: 10 µM

Structure (SMILES) | growth
NS(=O)(=O)Oc1ccc2c(ccn2C(=O)C23CC4CC(CC(C4)C2)C3)c1 | 122% (inactive)
COc1ccc(-c2cc(-c3ccc(Cl)cc3)nc(SCCCC(=O)NO)n2)cc1 | 1.25% (active)
Nc1cc(Br)c(-c2nn3c(CCC(=O)c4nc5ccccc5[nH]4)nnc3s2)c(Br)c1 | 72.8% (inactive)

Tested on: NCI-H522 lung
Experiment: as above
Details: 10 µM

Structure (SMILES) | growth
CC(C)N(CCOc1cccc(-c2nc3sccn3c2-c2ccnc(S(C)(=O)=O)n2)c1)C(C)C | 82% (inactive)
O=C(CSc1nnc(-c2ccc(Cl)cc2)o1)Nc1ccc(C(=O)/C=C/c2ccc(Cl)cc2)cc1 | 86.8% (inactive)
CC[C@@H](C(=O)[C@@H](C)[C@@H](O)[C@H](C)[C@@H]1O[C@@H]([C@@H](CC)C(=O)N(CC)CC)CC[C@@H]1C)C1O[C@]2(C=CC(=O)[C@]3(CC[C@@](C)([C@H]4CC[C@](O)(CC)[C@H](C)O4)O3)O2)[C@H](C)C[C@@H]1C (stereo partly drawn) | 8.58% (active)
COc1ccc(-c2onc(N)c2-c2cc(OC)c3c(c2)OCO3)cc1 | 9.81% (active)
CCN(CC)CCOc1cccc2c1C(=O)c1cccc(OCCN(CC)CC)c1C2=O | 42.8% (inactive)
COc1cc(/C=C/c2cc(/C=C/c3ccc(O)c(OC)c3)n(C(=O)Nc3ccc(C)cc3)n2)ccc1O | -19.3% (active)
CCOC(=O)c1cc(C(=O)c2ccc(F)cc2F)n2ccccc12 | 70.1% (inactive)
COc1cc2c(cc1NC(=O)C(Cl)Cl)-c1ccc(NC(=O)C(Cl)Cl)cc1C2 | 82.5% (inactive)
COc1ccc(-c2cc(-c3ccccc3)nc(SCCCC(=O)NO)n2)cc1 | -7.67% (active)
O=S(=O)(Oc1ccc(-c2ccc3sccc3c2)cc1)c1ccc(F)cc1 | 87.7% (inactive)
COc1cc(-c2nn(-c3ccc(NC(=O)NCCCNC(=O)c4ccccc4)cc3)cc2-c2ccncc2)ccc1Cl | 3.7% (active)
CN(C)CCCOc1ccc(OCCCN(C)C)c2c1C(=O)c1ccccc1C2=O | -48.5% (active)
COc1cccc(C2C(C#N)=C(N)Oc3cc(N)ccc32)c1 (stereo not drawn) | -0.592% (active)
COc1cc(/C=C/c2cc(/C=C/c3ccc(O)c(OC)c3)[nH]c(=O)n2)ccc1O | 54.6% (inactive)
COc1ccc2nc(-c3ccc(Cl)cc3)cc(-c3nnc(SC/C(=N\O)c4ccccc4)n3-c3ccccc3)c2c1 | 82.7% (inactive)
CCOC(=O)CN(c1sc(C)c(C)c1C(=O)OCC)S(=O)(=O)c1ccc(C)cc1 | 108% (inactive)
COc1ccc(/C=C2/SC(=S)NC2=O)c(OC)c1OC | 73.3% (inactive)
CC(C)(C)OC(=O)N1CCc2c(sc3ncnc(N/N=C/c4ccccc4Br)c23)C1 | 68.2% (inactive)
NC(CSC(c1ccccc1)(c1ccccc1)c1cccc2ccccc12)C(=O)O (stereo not drawn) | 104% (inactive)
CN(C)CCCOc1ccccc1NC1=C(Cl)C(=O)C(Nc2ccccc2OCCCN(C)C)=C(Cl)C1=O | -67.2% (active)

Structure (SMILES) | growth
NS(=O)(=O)c1ccc(Br)cc1 | 86.2% (inactive)
CN(C)CCCOc1ccc(NC2=C(Cl)C(=O)C(Nc3ccc(OCCCN(C)C)cc3)=C(Cl)C2=O)cc1 | -75.2% (active)
COc1ccc(-c2n[nH]nc2-c2cc(OC)c3c(c2OC)OCO3)cc1 | -12.8% (active)
C=CCn1c(SCC(=O)Nc2ccc(C(=O)/C=C/c3cc(OC)c(OC)c(OC)c3)cc2)nnc1-c1cc(-c2ccc(Cl)cc2)nc2ccccc12 | 83.1% (inactive)
COc1ccc(C2=Cn3c(CCC(=O)c4nc5ccccc5[nH]4)nnc3SC2)cc1 | 98.6% (inactive)
CCN1CCN(CCC(=O)Nc2cccc(-n3cc(-c4ccncc4)c(-c4ccc(Cl)c(OC)c4)n3)c2)CC1 | -23.2% (active)
N#CCc1csc(Cc2ccccc2)n1 | 88.9% (inactive)
Cc1[nH]c2ccccc2c1/C=N/Nc1ncnc2sc3c(c12)CCN(CC(=O)OC(C)(C)C)C3 | 58.4% (inactive)
CCCc1cn(CC(=O)Nc2nc3ccccc3s2)nn1 | 93.8% (inactive)
C/C=C/CSC(C)(C)C(=O)NC | 86% (inactive)
Cc1ccc(Cl)cc1NC(=O)CCl | 55.6% (inactive)
CCOC(=O)c1cc(C(=O)c2ccc(OC)c(OC)c2)n2c1ccc1ccc3cccnc3c12 | 0.908% (active)
Cc1c(Cl)cccc1NC(=O)CCCl | 91% (inactive)
Cc1ccc(NCCNCC(C)(C)O)c2c(=O)c3ccc(Cl)cc3sc12 | 49.4% (inactive)
OCC1OC(n2cnc3c(NCc4ccco4)ncnc32)C(O)C1O (stereo not drawn) | 23.8% (inactive)
NS(=O)(=O)Oc1ccc(NC(=O)C2CCCCCC2)cc1 | 95.6% (inactive)
COc1cc(-c2nn(-c3ccc(NC(=O)NCCNS(=O)(=O)c4ccc(F)cc4)cc3)cc2-c2ccncc2)ccc1Cl | -10.4% (active)
NS(=O)(=O)Oc1ccc2c(ccn2C(=O)C23CC4CC(CC(C4)C2)C3)c1 | 94.9% (inactive)
COc1ccc(-c2cc(-c3ccc(Cl)cc3)nc(SCCCC(=O)NO)n2)cc1 | -12.1% (active)
Nc1cc(Br)c(-c2nn3c(CCC(=O)c4nc5ccccc5[nH]4)nnc3s2)c(Br)c1 | 97.4% (inactive)
